About 79,000 compounds went through this panel and 15% of them were active in at least one assay; those are over-represented in the sample as a whole. Active and inactive are the calls of the source. Cut-off read from the data, not from the text of the source: active = growth inhibition above about 70%; inactive = the rest.
Key:
[1] = NCI Yeast Anticancer Drug Screen. Data for the rad50 strain (AID 155);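 note: 0% = growth of vehicle-only cultures of the same strain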; conditions: S. cerevisiae rad50 strain growth inhibition; at 50.0 µM; hits give high values
How it was run: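 Growth of the mutant yeast was measured after compound exposure and referenced to vehicle-treated cultures.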

[2] = NCI Yeast Anticancer Drug Screen. Data for the mec2-1 strain (AID 157); conditions: S. cerevisiae mec2-1 strain, at 50.0 µM, hits give high values
How it was run: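 Using mec2-1 yeast: add compound, measure growth, express inhibition versus vehicle-treated cultures.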

[3] = NCI Yeast Anticancer Drug Screen. Data for the sgs1 mgt1 strain (AID 161);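 note: 0% = growth of cultures given vehicle only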; conditions: S. cerevisiae sgs1 mgt1 strain, at 50.0 µM, hits give high values
How it was run: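 Yeast cells carrying a defined DNA-repair defect were exposed to test compounds. Growth inhibition was measured relative to vehicle-treated controls.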

[4] = NCI Yeast Anticancer Drug Screen. Data for the cln2 rad14 strain (AID 165);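 note: 0% = growth equal to vehicle treated cultures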; conditions: S. cerevisiae cln2 rad14 strain, at 50.0 µM, hits give high values
How it was run: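 Yeast strain cln2 rad14, bearing defects in cell cycle control and DNA repair, serves as the test system; values reflect growth inhibition compared with vehicle.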

[5] = NCI Yeast Anticancer Drug Screen. Data for the bub3 strain (AID 167); conditions: S. cerevisiae bub3 mutant strain, at 50.0 µM, hits give high values
How it was run: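 Whole-cell yeast assay. The mutant strain was incubated with compounds, and growth inhibition was determined by comparison with vehicle-treated cells.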

[6] = NCI Yeast Anticancer Drug Screen. Data for the mlh1 rad18 strain (AID 175); conditions: S. cerevisiae mlh1 rad18 strain growth inhibition; at 50.0 µM; hits give high values
How it was run: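 Steps: expose repair-defective yeast to compound; measure growth; express inhibition against vehicle-treated controls.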

Measured: growth inhibition

CCn1c(O)c(C=Nc2ccccc2)s/c1=N/Nc1nc(C)c(C(C)=O)s1
inactive: [1] 24.6% | [2] 5.25% | [3] 17.2% | [4] 16.1% | [5] 42.9% | [6] 21.2%

Cn1c2ccccc2c2oc(CO)cc(=O)c21
inactive: [1] 13.2% | [2] 0.4% | [3] 5.8% | [4] 23.9% | [5] 10.4% | [6] 19.3%

OC[C@@H](O)[C@H]1NC[C@@H](O)[C@H]1O
inactive: [1] -45.1% | [2] -57.1% | [3] -50.1% | [4] 7.7% | [5] -26.1% | [6] -17.9%

O=c1[nH]cnc2c1ncn2CCc1ccc([N+](=O)[O-])cc1[N+](=O)[O-]
inactive: [1] 3% | [2] -6.15% | [3] 9.4% | [4] -54.9% | [5] -15.1% | [6] -7.95%

Cc1ccc(S(=O)(=O)OCCOc2ccc(C(C)(C)CC(C)(C)C)cc2)cc1
inactive: [1] 43.9% | [2] -15.6% | [3] 30.5% | [4] -6.2% | [5] -1.65% | [6] 8.8%

C/C(=N\O)C(=O)c1cccc([N+](=O)[O-])c1
inactive: [1] 12% | [2] 8.3% | [3] 15.4% | [4] 2.75% | [5] -7.45% | [6] 27.1%

COc1cc(/C=C/C=C2\CC/C(=C\C=C\c3ccc(O)c(OC)c3)C2=O)ccc1O
inactive: [1] 10.2% | [2] 18.4% | [3] 31.4% | [4] 37.7% | [5] 29.5% | [6] -9.1%

O=C(Nc1nncs1)c1cccs1
inactive: [1] -13.8% | [2] -6.45% | [3] -5.6% | [4] 3.35% | [5] -11.2% | [6] -27.5%

CS(=O)(=O)N1C=CC2C(C=C1)C1(c3ccccc3)OC2(c2ccccc2)c2ccccc21 (stereo not drawn)
inactive: [1] -9.75% | [2] -9.25% | [3] 0.35% | [4] -39.7% | [5] 2.95% | [6] -19.5%

C[C@@H]1CC[C@]2(C)C3(C)CC[C@]2(OC3=O)[C@@]12CC(c1ccoc1)OC2=O (stereo partly drawn)
inactive: [1] -5.9% | [2] -13.8% | [3] -9.35% | [4] -7.45% | [5] -5.45% | [6] -42.3%

CSc1c2c([nH]c(=O)c1C#N)-c1ccccc1CC2
inactive: [1] -6.5% | [2] -1.4% | [3] 4.85% | [4] 15.1% | [5] -3.65% | [6] 3.95%

CC1(S)CCC2CC1C2(C)C (stereo not drawn)
inactive: [1] -15.7% | [2] -54.1% | [3] -35% | [4] 4.95% | [5] -27.4% | [6] -12.1%

COC(=O)C(O)C(O)C(O)C(O)C(O)CO (stereo not drawn)
inactive: [1] -1.4% | [2] -12.1% | [3] 0.25% | [4] -45.4% | [5] -8.6% | [6] -5.3%

O=C(C(O)c1ccccc1)N1CCCCC1 (stereo not drawn)
inactive: [1] 32.6% | [2] 14.2% | [3] -2.95% | [4] 9.85% | [5] 4.3% | [6] 21.6%

Cc1csc(-c2ccncc2)n1
inactive: [1] 6.05% | [2] 6.9% | [3] -1.55% | [4] -8.3% | [5] 20.5% | [6] -5.35%

ClC[P+](c1ccccc1)(c1ccccc1)c1ccccc1
inactive: [1] 38.2% | [2] 19.3% | [3] 13.2% | [4] 11.6% | [5] 24.8% | [6] 33.4%

Nc1nc(N)c(N=Nc2ccc(S(=O)(=O)NC(=O)c3ccccc3)cc2)c(=O)[nH]1
inactive: [1] -8.4% | [2] -4.3% | [3] -6.9% | [4] -9.35% | [5] -2.55% | [6] -8.9%

CC(C)(C)OC(=O)NCC(O)CNC(=O)OC(C)(C)C
inactive: [1] -1.25% | [2] -6.6% | [3] -45.8% | [4] -26% | [5] -22.9% | [6] -24.6%

Source: PubChem BioAssay (NCI)
